Data on 39 compounds can be found in PubChem BioAssay (Tox21).

The structures appear in SMILES notation. Values joined by “and” are separate entries in the source; they are usually repeats but may differ in a detail not shown here. Identical values can stand only once. Results filed as inconclusive are left out. Unmarked numbers belong to inactive results. Active and inactive are the calls of the source. Calls come from the whole dose curve; as a rule, active = well fitted curve in the direction sought with a large enough effect in the repeat runs; inconclusive = weak or mixed curves; inactive = no such curve, though single readings can be large; an effect the other way counts as inactive or inconclusive.
% is set by controls: 0 for no effect and ±100 for the full control effect; potency is the fitted concentration of half-maximal effect.

One test in a line: qHTS RealTime-Glo MT Cell Viability Assay in HEK293 cells - 40 hour (AID 1224874). Note: nearly all actives have a fitted effect of over 50% in size. The conditions noted are these: RealTime-Glo luminescence; max response: hits give low values. The gist of the method: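 Kinetic, non-lysing viability readout. Seed HEK293 (600/well) with reagent, incubate 5 h at 37 C/5% CO2, pin 23 nL compound in DMSO, incubate at 37 C, read luminescence at 0, 8, 16, 24, 32, 40 h.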
A general note: In qHTS, concentration-response curves come from the screen itself.
For the compound `N#CSCc1ccccc1`, the max response was -24.3%. For `ClC1=C(Cl)[C@]2(Cl)[C@H]3[C@H]([C@@H]4C=C[C@H]3C4)[C@@]1(Cl)C2(Cl)Cl`, the Potency is 48.9 µM (active) and 43.6 µM (active). Turning to `O=C(N[C@@H]1N=C(c2ccccc2F)c2cccc3c2N(CC3)C1=O)c1cc2ccccc2[nH]1`, the max response was -2.71%. `CN(C)C(=S)SSC(=S)N(C)C`: the Potency is 216 nM (active) and 219 nM (active) and 9.52 µM (active).

A further test in a line: A CellTox Green Cytotoxicity Assay to monitor cytotoxicity in HEK293 cells - 24 hour (AID 1224875). Note: nearly all actives have a fitted effect of over 45% in size. The conditions noted are these: CellTox Green fluorescence; series mostly up to 76.8 µM; activity change: at the top concentration. The gist of the method:
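Real-time, in one plate: 600 HEK293 cells/well with dead-cell DNA dye, pinned compound after 5 h, 37 C incubation over 40 h; viable cells give no appreciable fluorescence.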
Take `COP(=S)(OC)Oc1nc(Cl)c(Cl)cc1Cl`: the “activity change” value is -1.09%. Same read-out and setting: then `[O-][Cl+3]([O-])([O-])O`, with -5.73%; and `CCCCC/C=C\C/C=C\C/C=C\C/C=C\CCCC(=O)NCC(=O)O`, with 7.87% [at 35.3 µM, hits give high values]; and `O=Cc1ccccc1`, with 0.432%. The same measure, in the same setting: then `N#CC(C#N)=NNc1cccc(Cl)c1`, with -1.56%. For `CC[C@H](C)[C@H]1O[C@]2(C=C[C@@H]1C)C[C@@H]1C[C@@H](C/C=C(\C)[C@@H](O[C@H]3C[C@H](OC)[C@@H](O[C@H]4C[C@H](OC)[C@@H](NC)[C@H](C)O4)[C@H](C)O3)[C@@H](C)/C=C/C=C3\CO[C@@H]4[C@H](O)C(C)=C[C@@H](C(=O)O1)[C@]34O)O2`, the Potency was 13.8 µM (active). With `Nc1cc(Cl)ccc1Cl`, the “activity change” value was 2.63%. The same measure, in the same setting: then `C1=CCC=C1`, with -6.12%. As to `BrCC(Br)(Br)Br`, the “activity change” value was 17%. In the case of `O=C1C2(Cl)C3(Cl)C4(Cl)C(Cl)(Cl)C5(Cl)C3(Cl)C1(Cl)C5(Cl)C24Cl` (stereo not drawn), the Potency was 38.3 µM (active) and 52.6 µM (active). The same measure, in the same setting: then `O=C1C(Cl)=C(Cl)C(=O)C(Cl)=C1Cl`, with 21.8 µM (active) and 24.5 µM (active).

`CSC(C)(C)/C=N/O`: the “activity change” value was -6.67%. Still for that read-out and setting: then `NC(=O)C(Cl)Cl`, with 2.78%; and `CN(C)CCc1c[nH]c2ccccc12`, with -17%; and `CCCCn1cc[n+](C)c1` (tested in a mixture with another compound), with -4.76%.

For the compound `CCC(C)c1cccc(C(C)CC)c1O` (stereo not drawn), the Potency is 38.9 µM (active). On the same count and under the same terms, then `Fc1ccc(C(OCCN2CCN(CCCc3ccccc3)CC2)c2ccc(F)cc2)cc1`, with 23.9 µM (active).

As to `CCN(CC)CCN1C(=O)CN=C(c2ccccc2F)c2cc(Cl)ccc21`, the “activity change” value is 9.48% [at 35.3 µM, hits give high values]. Consider `O=[N+]([O-])c1cc(C(F)(F)F)c(Cl)c([N+](=O)[O-])c1Nc1ncc(C(F)(F)F)cc1Cl`, for which the Potency was 38.9 µM (active). Turning to `CCCCn1cc[n+](C)c1.[Cl][Fe-]([Cl])([Cl])[Cl]`, the “activity change” value is 0.327%.

Turning to `S=C=NCCc1ccccc1`, the Potency is 43.7 µM (active). `Nc1nc(N)nc(Cl)n1`: the “activity change” value is 1.4%.

As for `Oc1cccc(Cl)c1Cl`, the “activity change” value was 10.5%. The same measure, in the same setting: then `CCCCCON=O`, with -5.86%; and `CC(=O)C(Cl)C(=O)N(C)C` (stereo not drawn), with 29.8%. The same measure, in the same setting: then `COc1ccc2[nH]cc(CCN(C(C)C)C(C)C)c2c1`, with -0.85%. Still for that read-out and setting: then `Cc1ccn2nc(S(=O)(=O)Nc3c(F)cccc3F)nc2n1`, with -2.92%. As for `COC(=O)C(C)N(C(=O)c1ccco1)c1c(C)cccc1C` (stereo not drawn), the “activity change” value is -1.25%. Same read-out and setting: the result for `CN1CCc2cc(Cl)c(O)cc2[C@H]2c3ccccc3CC[C@@H]21` reads 1.51% [at 35.3 µM, hits give high values]; that for `[C-]1=CC=CC1.[Cl][Zr+2][Cl].c1cc[cH-]c1`, -0.0942%. On the same count and under the same terms, the result for `O=c1c2ccccc2c(=O)c2c1cc(Cl)c1[nH]c3c([nH]c12)c(Cl)cc1c(=O)c2ccccc2c(=O)c13` reads -0.153%; that for `N#CSCc1ccccc1`, -6.06%.

In the case of `ClC1=C(Cl)[C@]2(Cl)[C@H]3[C@H]([C@@H]4C=C[C@H]3C4)[C@@]1(Cl)C2(Cl)Cl`, the Potency is 48.9 µM (active) and 49 µM (active).

Regarding `O=C(N[C@@H]1N=C(c2ccccc2F)c2cccc3c2N(CC3)C1=O)c1cc2ccccc2[nH]1`, the Potency is 5.35 µM (active). On the same count and under the same terms, the result for `CN(C)C(=S)SSC(=S)N(C)C` reads 27.2 µM (active) and 27.5 µM (active).

Another test in a line: A CellTox Green Cytotoxicity Assay to monitor cytotoxicity in HepG2 cells - 16 hour (AID 1224876). Note: nearly all actives have a fitted effect of over 45% in size. As to conditions: CellTox Green fluorescence; series mostly up to 76.8 µM; cytotoxicity increase: at the top concentration. The procedure, abridged:
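Cytotoxicity was tracked as dead-cell DNA fluorescence in HepG2 cells treated with test compounds at 37 C; each time-point value comes from one kinetic series spanning 0, 8, 16, 24, 32 and 40 h.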
As to `COP(=S)(OC)Oc1nc(Cl)c(Cl)cc1Cl`, the “cytotoxicity increase” value was 3.89%.

`[O-][Cl+3]([O-])([O-])O`: the “cytotoxicity increase” value was -10.9%. On to `CCCCC/C=C\C/C=C\C/C=C\C/C=C\CCCC(=O)NCC(=O)O`, for which the “cytotoxicity increase” value is 9.14% [at 35.3 µM]. Still for that read-out and setting: the result for `c1ccc(Nc2ccc(Nc3ccccc3)cc2)cc1` reads -1.91%; that for `O=Cc1ccccc1`, -6.24%. Consider `CC[C@H](C)[C@H]1O[C@]2(C=C[C@@H]1C)C[C@@H]1C[C@@H](C/C=C(\C)[C@@H](O[C@H]3C[C@H](OC)[C@@H](O[C@H]4C[C@H](OC)[C@@H](NC)[C@H](C)O4)[C@H](C)O3)[C@@H](C)/C=C/C=C3\CO[C@@H]4[C@H](O)C(C)=C[C@@H](C(=O)O1)[C@]34O)O2`, for which the Potency is 15.5 µM (active). As for `Nc1cc(Cl)ccc1Cl`, the “cytotoxicity increase” value was -1.84%. On to `C1=CCC=C1`, for which the “cytotoxicity increase” value was -12.6%.

On to `BrCC(Br)(Br)Br`, for which the “cytotoxicity increase” value is 0.422%. On to `CCC(OC(C)=O)C(CC(C)NC)(c1ccccc1)c1ccccc1` (stereo not drawn), for which the Potency was 62.2 µM (active). On the same count and under the same terms, then `O=C1C2(Cl)C3(Cl)C4(Cl)C(Cl)(Cl)C5(Cl)C3(Cl)C1(Cl)C5(Cl)C24Cl` (stereo not drawn), with 24.1 µM (active) and 41.8 µM (active); and `O=C1C(Cl)=C(Cl)C(=O)C(Cl)=C1Cl`, with 48.8 µM (active) and 19.5 µM (active). With `NC(=O)C(Cl)Cl`, the “cytotoxicity increase” value is -1.72%. In the case of `CN(C)CCc1c[nH]c2ccccc12`, the “cytotoxicity increase” value is -12.7%.

Turning to `CCCCn1cc[n+](C)c1` (tested in a mixture with another compound), the “cytotoxicity increase” value is 1.1%. In the case of `CCC(C)c1cccc(C(C)CC)c1O` (stereo not drawn), the Potency is 17.4 µM (active). Still for that read-out and setting: then `Fc1ccc(C(OCCN2CCN(CCCc3ccccc3)CC2)c2ccc(F)cc2)cc1`, with 23.9 µM (active). As to `CCN(CC)CCN1C(=O)CN=C(c2ccccc2F)c2cc(Cl)ccc21`, the “cytotoxicity increase” value is -2.93% [at 35.3 µM]. On the same count and under the same terms, then `Nc1ccccc1-c1ccccc1`, with 5.15%. For the compound `O=[N+]([O-])c1cc(C(F)(F)F)c(Cl)c([N+](=O)[O-])c1Nc1ncc(C(F)(F)F)cc1Cl`, the Potency is 43.6 µM (active). For `CCCCn1cc[n+](C)c1.[Cl][Fe-]([Cl])([Cl])[Cl]`, the “cytotoxicity increase” value is -11.4%. `Nc1nc(N)nc(Cl)n1`: the “cytotoxicity increase” value was 0.686%.

As to `Brc1cccc(-c2ccccc2)c1`, the “cytotoxicity increase” value was 9.12%. The same measure, in the same setting: then `CC(=O)C(Cl)C(=O)N(C)C` (stereo not drawn), with 0.096%. In the case of `COc1ccc2[nH]cc(CCN(C(C)C)C(C)C)c2c1`, the “cytotoxicity increase” value is 4.72%. Take `Cc1ccn2nc(S(=O)(=O)Nc3c(F)cccc3F)nc2n1`: the “cytotoxicity increase” value was -9.16%. On the same count and under the same terms, then `COC(=O)C(C)N(C(=O)c1ccco1)c1c(C)cccc1C` (stereo not drawn), with -4.43%; and `CN1CCc2cc(Cl)c(O)cc2[C@H]2c3ccccc3CC[C@@H]21`, with -13.4% [at 35.3 µM]; and `[C-]1=CC=CC1.[Cl][Zr+2][Cl].c1cc[cH-]c1`, with -20.2%. Same read-out and setting: the result for `O=c1c2ccccc2c(=O)c2c1cc(Cl)c1[nH]c3c([nH]c12)c(Cl)cc1c(=O)c2ccccc2c(=O)c13` reads -10.1%.

For the compound `N#CSCc1ccccc1`, the “cytotoxicity increase” value is -6.98%. As to `ClC1=C(Cl)[C@]2(Cl)[C@H]3[C@H]([C@@H]4C=C[C@H]3C4)[C@@]1(Cl)C2(Cl)Cl`, the Potency was 54.9 µM (active). Same read-out and setting: then `O=C(N[C@@H]1N=C(c2ccccc2F)c2cccc3c2N(CC3)C1=O)c1cc2ccccc2[nH]1`, with 21.3 µM (active). Still for that read-out and setting: then `CN(C)C(=S)SSC(=S)N(C)C`, with 21.9 µM (active).
